These results are taken from the supplement of paper PMC6089552.

SMILES strings stand for the structures. Screen size: about 3,200 compounds; about 300 (9.4%) showed activity. Only a selection was taken, and actives are over-represented in it overall. Unmarked numbers belong to inactive results.

The test has as its system A673/TR/shEF. Kind of test: cell viability (LOESS-normalised, relative to median of negative controls) (log2 ratio); higher = more viable cells (less compound effect), active = hit call of the paper (over 3 MAD below the median). As to conditions: treatment time: 72 h. An outline of the steps:
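Doxycycline, present or absent from 24 h before compounds, was used to induce EWS-FLI1 shRNA knockdown in A673/TR/shEF Ewing sarcoma cells at 1,500 per well in 384-well plates. Cells then received library compounds at two or more concentrations, or DMSO controls, for three days. Viability was measured by CellTiter-Glo luminescence on an Envision reader, and per-plate LOESS correction, division by the negative-control median and log2 transformation followed.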

The mark [1] stands for this setting: 0.25 µM, library screen: screen1, EWS-FLI1 expression: high (no doxycycline).
Where [2] appears, read: 0.25 µM, library screen: screen1, EWS-FLI1 expression: low (doxycycline-induced shRNA knockdown).
Setting [3] is: 2.5 µM, library screen: screen1, EWS-FLI1 expression: high (no doxycycline).
Where [4] appears, read: 2.5 µM, library screen: screen1, EWS-FLI1 expression: low (doxycycline-induced shRNA knockdown).
Where [5] appears, read: 0.25 µM, library screen: screen2, EWS-FLI1 expression: high (no doxycycline).
Setting [6] is: 0.25 µM, library screen: screen2, EWS-FLI1 expression: low (doxycycline-induced shRNA knockdown).
[7] abbreviates: 2.5 µM, library screen: screen2, EWS-FLI1 expression: high (no doxycycline).
Setting [8] is: 2.5 µM, library screen: screen2, EWS-FLI1 expression: low (doxycycline-induced shRNA knockdown).

For the molecule `CCC(C)C(=O)OC1CC2(C)C(c3ccoc3)OC(=O)CC23OC2(C)OC34C(OC(=O)C(C)C)C3(O)C(OC(=O)C5(C)OC5C)C5(C)CC3(O)C(C)(C5CC(=O)OC)C14O2` (centres undefined), the “cell viability (log2)” value is 0.108 under setting [1], -0.0058 under setting [2], 0.0939 under setting [3] and 0.12 under setting [4].
The corresponding values for `CC(=O)OC1CCC2(C)C(CCC3C2CCC2(C)C(C4=CC(=O)OC4)C(OC(C)=O)CC32O)C1` (centres undefined) are -0.0585, -0.416, -2.02 (active) and -2.26 (active).
Take `CC(=O)O[C@@H]1CC[C@@]2(C)[C@@H](CC[C@@H]3[C@@H]2CC[C@]2(C)C(=O)CC[C@@H]32)C1`: the “cell viability (log2)” value is 0.0923 under setting [1], 0.0254 under setting [2], 0.0362 under setting [3] and 0.0893 under setting [4].
In the same order, the values of `C[C@]12CC[C@H](O)C[C@H]1CC[C@@H]1[C@@H]2CC[C@]2(C)[C@@H](C3=CC(=O)OC3)[C@@H](O)C[C@]12O` are 0.0825, 0.115, 0.137 and 0.0999.
Regarding `C[C@H]1O[C@@H](O[C@H]2[C@@H](O)C[C@H](O[C@H]3[C@@H](O)C[C@H](O[C@H]4CC[C@@]5(C)[C@H](CC[C@@H]6[C@@H]5CC[C@]5(C)[C@@H](C7=CC(=O)OC7)[C@@H](O)C[C@]65O)C4)O[C@@H]3C)O[C@@H]2C)C[C@H](O)[C@@H]1O`, the “cell viability (log2)” value was -0.13 (active) under setting [1], -0.332 (active) under setting [2], -1.73 (active) under setting [3] and -1.76 (active) under setting [4].
Regarding `CO[C@H]1C[C@H](O[C@H]2CC[C@@]3(C)[C@H](CC[C@@H]4[C@@H]3CC[C@]3(C)[C@@H](C5=CC(=O)OC5)[C@@H](OC(C)=O)C[C@]43O)C2)O[C@@H](C)[C@@H]1O`, the “cell viability (log2)” value reads like this: under setting [1], -0.578 (active); under setting [2], -1.73 (active); under setting [3], -3.54 (active); under setting [4], -4.25 (active).
On to `CC(=O)O[C@H]1C[C@@H]2CC[C@@H]3[C@H](CC[C@@]4(C)[C@H]3C[C@H]([N+]3(C)CCCCC3)[C@@H]4OC(C)=O)[C@@]2(C)C[C@@H]1[N+]1(C)CCCCC1`, for which the “cell viability (log2)” value by setting is: (0.103 µM, library screen: screen3, EWS-FLI1 expression: high (no doxycycline)) 0.0285; (0.103 µM, library screen: screen3, EWS-FLI1 expression: low (doxycycline-induced shRNA knockdown)) 0.0357; under setting [5], 0.133; under setting [6], 0.105; (0.308 µM, library screen: screen3, EWS-FLI1 expression: high (no doxycycline)) 0.115; (0.308 µM, library screen: screen3, EWS-FLI1 expression: low (doxycycline-induced shRNA knockdown)) 0.051. In addition, the “cell viability (log2)” value is 0.183 (0.926 µM, library screen: screen3, EWS-FLI1 expression: high (no doxycycline)); 0.0779 (0.926 µM, library screen: screen3, EWS-FLI1 expression: low (doxycycline-induced shRNA knockdown)); 0.145 under setting [7]; 0.0752 under setting [8]; 0.112 (2.8 µM, library screen: screen3, EWS-FLI1 expression: high (no doxycycline)); 0.0286 (2.8 µM, library screen: screen3, EWS-FLI1 expression: low (doxycycline-induced shRNA knockdown)). Also, the “cell viability (log2)” value is, setting by setting: (8.3 µM, library screen: screen3, EWS-FLI1 expression: high (no doxycycline)) 0.106; (8.3 µM, library screen: screen3, EWS-FLI1 expression: low (doxycycline-induced shRNA knockdown)) 0.0203; (25 µM, library screen: screen3, EWS-FLI1 expression: high (no doxycycline)) 0.16; (25 µM, library screen: screen3, EWS-FLI1 expression: low (doxycycline-induced shRNA knockdown)) 0.0865.
For `CC(=O)OC1CC(OC2C(O)CC(OC3C(O)CC(OC4CCC5(C)C(CCC6C5CC(O)C5(C)C(C7=CC(=O)OC7)CCC65O)C4)OC3C)OC2C)OC(C)C1OC1OC(CO)C(O)C(O)C1O` (centres undefined), the “cell viability (log2)” value by setting is: under setting [1], 0.0557; under setting [2], -0.286; under setting [3], -2.91 (active); under setting [4], -3.01 (active).
`NS(=O)(=O)c1ccc2c(c1)CNCC2`: the “cell viability (log2)” value under setting [5] was 0.162, the “cell viability (log2)” value under setting [6] is 0.085, the “cell viability (log2)” value under setting [7] was 0.143 and the “cell viability (log2)” value under setting [8] is 0.0805.
In the case of `CC[S+]([O-])CCSP(=O)(OC)OC` (centres undefined), the “cell viability (log2)” value under setting [1] was 0.119, the “cell viability (log2)” value under setting [2] is 0.0126, the “cell viability (log2)” value under setting [3] is 0.119 and the “cell viability (log2)” value under setting [4] was 0.0247.
Turning to `NC(=O)c1cc([N+](=O)[O-])cc([N+](=O)[O-])c1`, the “cell viability (log2)” value runs as follows: (0.025 µM, library screen: screen2, EWS-FLI1 expression: high (no doxycycline)) 0.148; (0.025 µM, library screen: screen2, EWS-FLI1 expression: low (doxycycline-induced shRNA knockdown)) 0.069; under setting [1], 0.071; under setting [2], 0.00829; under setting [5], 0.134; under setting [6], 0.0542. The “cell viability (log2)” value is 0.16 under setting [3]; 0.158 under setting [4]; 0.195 under setting [7]; 0.121 under setting [8]; 0.244 (25 µM, library screen: screen2, EWS-FLI1 expression: high (no doxycycline)); 0.114 (25 µM, library screen: screen2, EWS-FLI1 expression: low (doxycycline-induced shRNA knockdown)).
As to `C=C[C@H]1CN2CC[C@H]1C[C@@H]2[C@@H](OC(=O)OCC)c1ccnc2ccc(OC)cc12`, the “cell viability (log2)” value under setting [1] was 0.12, the “cell viability (log2)” value under setting [2] is 0.082, the “cell viability (log2)” value under setting [3] was 0.173 and the “cell viability (log2)” value under setting [4] was 0.169.
In the same order, the values of `Brc1ccc(CN2CCNCC2)cc1` are 0.0414, 0.121, 0.0626 and 0.0805.
Turning to `C[C@@H](N)[C@@H](O)c1ccccc1`, the “cell viability (log2)” value was 0.199 under setting [1], 0.05 under setting [2], 0.0838 under setting [3] and 0.0342 under setting [4].
Regarding `O=C(O)COc1ccc(Cl)cc1Cl`, the “cell viability (log2)” value runs as follows: under setting [1], 0.0733; under setting [2], 0.0542; under setting [3], 0.0257; under setting [4], 0.121.
In the case of `Oc1ccc2c3c1O[C@H]1c4oc5ccccc5c4C[C@@]4(O)C(C2)N(CC2CC2)CCC314` (some centres undefined), the “cell viability (log2)” value under setting [5] is 0.123, the “cell viability (log2)” value under setting [6] was 0.122, the “cell viability (log2)” value under setting [7] was 0.0412 and the “cell viability (log2)” value under setting [8] was 0.065.
As for `CC(C)(C)c1o[nH]c(=O)c1CC(N)C(=O)O` (centres undefined), the “cell viability (log2)” value runs as follows: under setting [5], 0.0947; under setting [6], 0.0371; under setting [7], 0.104; under setting [8], 0.0294.
With `CC[C@@H](C)C(=O)O[C@H]1[C@H](O)[C@H]2[C@@H](CN3C[C@@H](C)CC[C@H]3[C@@]2(C)O)[C@@H]2C[C@]34O[C@]5(O)[C@@H](OC(=O)[C@@](C)(O)[C@@H](C)O)CC[C@@]3(C)[C@@H]5[C@@H](OC(C)=O)[C@@H](OC(C)=O)[C@H]4[C@@]21O`, the “cell viability (log2)” value is 0.0432 under setting [1], 0.0125 under setting [2], 0.068 under setting [3] and 0.0811 under setting [4].
`CN1C2CC3CC1[C@H](O)C2O3` (some centres undefined): the “cell viability (log2)” value was 0.0139 under setting [1], -0.0209 under setting [2], 0.0278 under setting [3] and 0.0758 under setting [4].
With `NC(CF)(Cc1cnc[nH]1)C(=O)O` (centres undefined), the “cell viability (log2)” value reads like this: under setting [5], 0.186; under setting [6], 0.069; under setting [7], 0.162; under setting [8], 0.1.
Consider `CC(=O)O[C@@H]1C[C@H]2C(C)(C)C(=O)C=C[C@]2(C)[C@H]2CC[C@]3(C)C(=CC(=O)O[C@H]3c3ccoc3)[C@@]21C`, for which the “cell viability (log2)” value by setting is: under setting [1], 0.03; under setting [2], 0.143; under setting [3], 0.0618; under setting [4], 0.0922.
